MITF act – activators of MITF-driven TRPM1 promoter reporter, primary screen, cell-based, SK-MEL-5, luciferase, single point | SK-MEL-5 TRPM1-promoter luciferase, 24 h; % of positive control, neutral wells = 0 | activation, % at 12.5 µM | actives 0.75% (n = 300,000) | AID 588334, 2011;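 active means mean activation of at least 80% with every replicate also reaching 80%; inconclusive means mean reaches 80% but some replicate falls short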
esBAF inh – Bmi1 luciferase reporter increase in mESCs, primary screen, esBAF inhibitor project, mouse ES cells, Bmi1 luciferase knock-in, single point; 24 h; 100% = twice the neutral-well signal; reporter increase, % at 12.5 µM; actives 2% (n = 350,000); in the data active means activation above about 40%; inconclusive means no clear call, values can overlap the other calls;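 further: a rise in the Bmi1 reporter signal indicates esBAF inhibition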
MITF TRPM1 inh – inhibitors of MITF-dependent TRPM1 promoter reporter, primary screen, cell-based, SK-MEL-5, single point, luciferase; actives 0.83% (n = 330,000); inhibition, % at 12.5 µM; SK-MEL-5 TRPM1 promoter luciferase, 24 h;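 active means mean inhibition across replicates of 60% or more, whatever share of single replicates reaches that level; inconclusive means some that reach 60%, reason not given; inactive means mean inhibition across replicates below 60%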
Wnt bcat act – Wnt/beta-catenin pathway activators, primary screen, cell-based, plate reader, single point | Wnt/beta-catenin reporter cell assay, activator | activation, % at 9.35 µM | actives 1.2% (n = 300,000); in the data active means activation above about 30%, passing the limit was not always enough; inconclusive means no clear call, values can overlap the other calls
LMP1 NFkB inh – EBV LMP1-driven NF-kappaB luciferase reporter inhibitors, primary screen, cell-based, luminescence, single point; inhibition, % at 12.5 µM; actives 0.69% (n = 350,000); LMP1-induced NF-kappaB luciferase reporter cells; in the data active means inhibition above about 41%; inconclusive means no clear call, values can overlap the other calls
C2C12 statin – suppressors of statin myotoxicity in C2C12 myotubes, primary screen, cell-based, single point, plate reader. actives 0.78% (n = 330,000). AID 602340, 2012. C2C12 myotubes + simvastatin, ATP luminescence, 48 h; scaled: DMSO 0, geranylgeraniol control 100. rescue of ATP level, % at 7.49 µM;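 active means mean ATP rescue above about 67%, or every replicate alone reaching that limit, limit read from the data, passing the limit was not always enough; inconclusive means no clear call, values can overlap the other calls; inactive means mean under the limit and some replicate under it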;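 further: myotubes were challenged with 10 µM simvastatin during compound exposure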
Large screens that a line does not name were inactive. A selection: hits, their analogues and other compounds. The true share with any hit is near 4%.

O=C(CCN1C(=O)C2C3C=CC(C4CC34)C2C1=O)Oc1ccccc1 (stereo not drawn)	none
Fc1ccc(/C=N/Nc2ccccn2)cc1	Wnt bcat act inconclusive (no result: esBAF inh, C2C12 statin)
CC1CCc2nc(N)c(C#N)c(-c3cccnc3)c2C1 (stereo not drawn)	LMP1 NFkB inh 59
CCOc1cccc(C(=O)Nc2ccc(N3CCCC3)cc2)c1	none (no result: MITF act)
O=C(NCc1ccccn1)c1ccc(Cl)cc1Cl	esBAF inh 52 (no result: Wnt bcat act)
CCc1sc(C(=O)Nc2nccs2)cc1C	Wnt bcat act 47
O=C(NCc1ccccn1)C(=O)Nc1ccccc1	none (no result: esBAF inh, C2C12 statin)
OC(c1ccc(Cl)cc1)c1ncc(-c2ccccc2F)[nH]1 (stereo not drawn)	esBAF inh 51 (no result: MITF act, MITF TRPM1 inh, LMP1 NFkB inh)
OCC[C@@H]1C[C@H](O)[C@@H](O)[C@@]2(OCc3ccccc32)O1	none
Cc1ccc(C(=O)/C=C/c2ccccc2[N+](=O)[O-])cc1	Wnt bcat act 49.6 (no result: esBAF inh, C2C12 statin)
CC(=O)Nc1cccc(NC(=O)CCn2cnc3cc(C)c(C)cc32)c1	none (no result: Wnt bcat act)
O=C(Nc1nccs1)c1ccc(-c2cccc([N+](=O)[O-])c2)o1	esBAF inh 67.3, Wnt bcat act 59.9
CCN(C(=O)CSc1nc2ccc(C)cc2[nH]1)C1CCS(=O)(=O)C1 (stereo not drawn)	none
COc1ccc(NC(=O)CNC(=O)c2ccco2)cc1	none (no result: MITF act)
CCOc1ccc(C2C(C(=O)c3ccco3)=C(O)C(=O)N2CCCn2ccnc2)cc1OCC (stereo not drawn)	none
COc1ccccc1NC(=O)c1cnc(SCC(=O)NCC2CCCO2)n(C)c1=O (stereo not drawn)	MITF TRPM1 inh 68, Wnt bcat act 32
Cc1cc2oc(=O)cc(COC(=O)c3n[nH]c4ccccc34)c2cc1C	MITF act 92 (no result: Wnt bcat act)
O=C(c1ccco1)N1CCN(S(=O)(=O)c2ccc(Cl)cc2)CC1	none
CC1(C)Cc2c(sc3nc(-c4ccccc4)n(N)c(=O)c23)CO1	esBAF inh 43 (no result: Wnt bcat act)
CCN(CC)C(=O)CSc1ncnc2sccc12	none (no result: esBAF inh, C2C12 statin)
CN(Cc1nc(-c2ccccc2)no1)C1CCOCC1	Wnt bcat act 40.8
O=C(C=Cc1ccccn1)c1ccccc1	MITF TRPM1 inh 70
Nc1c(-c2cccc(Cl)c2)cnn1-c1ccccc1	esBAF inh 51.8
COC(=O)CCSc1nc(N2CCOCC2)c2c(c1C#N)CC(C)(C)OC2	none
Cc1ccc(S(=O)(=O)Nc2ccc(NC(=O)Nc3cccc(C(F)(F)F)c3)cc2)cc1	none (no result: esBAF inh, C2C12 statin)
COc1ccc(-n2cnc3cc(NCc4cccs4)ccc32)cc1	C2C12 statin 127
CC(C)(C)C(=O)[C@@H]1[C@@H]2C(=O)N(C3CCCCC3)C(=O)[C@@H]2[C@H]2c3ccccc3C=CN12	none (no result: MITF act, C2C12 statin)
Cc1ccc(-n2nnnc2CNC(=O)c2ccc(Br)o2)cc1C	none
O=C(CSc1ncnc2c1oc1ccccc12)Nc1ccccc1F	none
CCOc1ccc(OCc2ccc(C(=O)N/N=C(\C)c3ccccn3)cc2)cc1	none (no result: esBAF inh, C2C12 statin)
O=C(CSCc1nc2ccccc2[nH]1)Nc1ccccc1	LMP1 NFkB inh 59.5 (no result: Wnt bcat act)
C#CC[N+](C)(C)CC#Cc1ccc(C)cc1	none (no result: esBAF inh, C2C12 statin)
CCc1ccccc1NC(=O)CN(C)C(=O)Cn1ncc(Cl)c(Cl)c1=O	MITF TRPM1 inh 89, LMP1 NFkB inh 71 (no result: esBAF inh, C2C12 statin)
Cn1c(CNc2nc3ccccc3n2C)nc2ccccc21	esBAF inh 68.0 (no result: MITF act, C2C12 statin)
Cc1cccc(-c2noc(CNC(=O)Nc3ccc(F)cc3)n2)c1	none (no result: esBAF inh, C2C12 statin)
CCN(CC)S(=O)(=O)c1cccc(C(=O)N[C@H](C(=O)NC2=NCCS2)C(C)C)c1	none (no result: esBAF inh, C2C12 statin)
CC(C)N(Cc1ccc(F)cc1)C(=O)c1cc2ccccc2oc1=O	esBAF inh 47 (no result: MITF act)
CC(C)CN1CCN(C(=O)COC(=O)c2ccc(S(C)(=O)=O)c([N+](=O)[O-])c2)CC1	none (no result: MITF act, MITF TRPM1 inh, LMP1 NFkB inh)
CC(C)C1CC(O)(C2(O)CCCCC2)ON1 (stereo not drawn)	none (no result: Wnt bcat act)
CC(=O)Nc1cccc(NC(=O)C(=O)c2cn(CC(=O)N3CCCC3)c3ccccc23)c1	esBAF inh 47.2 (no result: MITF act, MITF TRPM1 inh, Wnt bcat act)
O=C(/C=C/c1cccnc1)c1ccc([N+](=O)[O-])cc1	none
O=[N+]([O-])c1ccc(N2CCCCC2)cc1SCCO	none (no result: esBAF inh, C2C12 statin)
CCOC(=O)c1c(NC(C)=O)sc2c(OCC(O)CNC(C)(C)C)c(Br)ccc12 (stereo not drawn)	MITF TRPM1 inh 72
CC(=O)Nc1ccc(/C=N/NC(=O)CC2CCCCC2)cc1	none (no result: MITF act, MITF TRPM1 inh, LMP1 NFkB inh)
O=c1c2ccccc2oc2cc(C#Cc3ccccn3)ccc12	Wnt bcat act 34
O=C(Nc1ccccn1)c1ccc(-c2ccccc2)cc1	LMP1 NFkB inh 47 (no result: MITF act)
CN1CCN(C(=O)c2cc(-c3ccccc3)on2)CC1	none
Cc1ccc2[nH]cc(CCNC(=O)CN3C(=O)c4ccccc4C3=O)c2c1	none
CC(=O)c1cnc2c(-c3cccc(Br)c3)cnn2c1C	MITF act 95
Cc1csc(NC(=O)c2sccc2C)n1	Wnt bcat act 48
COc1ccccc1NC(=O)C1=C(C)Nc2nc(CCCO)nn2C1c1cccnc1 (stereo not drawn)	none (no result: C2C12 statin)
CC(C)C(=O)Nc1ccc(NC(=O)c2ccc(COc3ccccc3)cc2)cc1	none
Nc1nnc(SCC(=O)Nc2ccc(Cl)c(C(=O)O)c2)s1	none (no result: esBAF inh, C2C12 statin)
Cc1cccc(N=c2oc3cc(O)ccc3cc2C(N)=O)c1	esBAF inh 57.8, Wnt bcat act 40.1, C2C12 statin 118.3
Cc1c(NC(=O)COc2cccc3c2OC(C)(C)C3)c(=O)n(-c2ccccc2)n1C	none
CC(=O)Nc1nnc(COc2ccc(Cl)cc2)s1	MITF act 100, esBAF inh inconclusive
COc1ccc2cc3cc(C(=O)N4CCCCCC4)oc3nc2c1	none (no result: Wnt bcat act)
NC1=NC[C@@H](CC2CCCCC2)N1CCc1cc(C(F)(F)F)cc(C(F)(F)F)c1	MITF TRPM1 inh 99.4 (no result: Wnt bcat act)
O=C(/C=C/c1c(F)cccc1Cl)Nc1ccncc1	esBAF inh 62 (no result: Wnt bcat act)
CCOc1ccc(C2C(C(=O)c3ccco3)=C(O)C(=O)N2Cc2cccnc2)cc1 (stereo not drawn)	Wnt bcat act 35 (no result: MITF act)
O=C(O)Cn1nnc2ccccc21	none (no result: esBAF inh, C2C12 statin)
COc1ccc(N2CCN(CCNC(=O)c3c(C)cc(=O)oc3C)CC2)cc1	LMP1 NFkB inh 51
O=C1C(Cl)=C(NCCc2ccccc2)C(=O)c2ccccc21	MITF TRPM1 inh inconclusive
Brc1ccc(-c2csc(NNC3=NCCCCC3)n2)cc1	none (no result: Wnt bcat act)
CC(=O)Nc1ccccc1C(=O)C(=O)Nc1ccc(F)c(Cl)c1	esBAF inh 56 (no result: MITF act)

Screening data: PubChem BioAssay, Broad Institute
